Screens as filed in PubChem BioAssay.
Compounds with a hit are over-represented: about 3.2% of the library has one in this group of screens.
DNA Pol III inh – blocks replication by bacterial DNA polymerase III holoenzyme; AID 603; 71,000 compounds, 0.25% hits; reconstituted DNA polymerase III holoenzyme replication, biochemical; Potency, µM (highest dose often 57.1 µM), for inactives: top-dose activity change, negative = inhibition; note: potency is the fitted concentration of half-maximal effect; % is set by controls: 0 for no effect and ±100 for the full control effect
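Reconstituted *E. coli* holoenzyme (0.35 nM Pol III, 1 nM beta, 154 nM SSB, 2 nM primase) was preincubated with compound for 15 min at RT. Synthesis on 1.4 nM ssM13Gori ran 35 min, then was stopped with PicoGreen/EDTA and read as dsDNA fluorescence.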
BRCT inh green – inhibitors of human BRCA1 BRCT-phosphoprotein interaction (green fluorophore); P38398; AID 875; Potency, µM (series often up to 76.9 µM), inactives show top-dose activity change, negative = inhibition, usual class: inhibitors; BRCA1 BRCT-phosphopeptide binding, green fluorescence polarization; 75,000 compounds, 0.05% hits;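 note: potency is the fitted concentration of half-maximal effect; plate controls were peptide without protein for full effect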
Target sequence (P38398 whole entry, looked up): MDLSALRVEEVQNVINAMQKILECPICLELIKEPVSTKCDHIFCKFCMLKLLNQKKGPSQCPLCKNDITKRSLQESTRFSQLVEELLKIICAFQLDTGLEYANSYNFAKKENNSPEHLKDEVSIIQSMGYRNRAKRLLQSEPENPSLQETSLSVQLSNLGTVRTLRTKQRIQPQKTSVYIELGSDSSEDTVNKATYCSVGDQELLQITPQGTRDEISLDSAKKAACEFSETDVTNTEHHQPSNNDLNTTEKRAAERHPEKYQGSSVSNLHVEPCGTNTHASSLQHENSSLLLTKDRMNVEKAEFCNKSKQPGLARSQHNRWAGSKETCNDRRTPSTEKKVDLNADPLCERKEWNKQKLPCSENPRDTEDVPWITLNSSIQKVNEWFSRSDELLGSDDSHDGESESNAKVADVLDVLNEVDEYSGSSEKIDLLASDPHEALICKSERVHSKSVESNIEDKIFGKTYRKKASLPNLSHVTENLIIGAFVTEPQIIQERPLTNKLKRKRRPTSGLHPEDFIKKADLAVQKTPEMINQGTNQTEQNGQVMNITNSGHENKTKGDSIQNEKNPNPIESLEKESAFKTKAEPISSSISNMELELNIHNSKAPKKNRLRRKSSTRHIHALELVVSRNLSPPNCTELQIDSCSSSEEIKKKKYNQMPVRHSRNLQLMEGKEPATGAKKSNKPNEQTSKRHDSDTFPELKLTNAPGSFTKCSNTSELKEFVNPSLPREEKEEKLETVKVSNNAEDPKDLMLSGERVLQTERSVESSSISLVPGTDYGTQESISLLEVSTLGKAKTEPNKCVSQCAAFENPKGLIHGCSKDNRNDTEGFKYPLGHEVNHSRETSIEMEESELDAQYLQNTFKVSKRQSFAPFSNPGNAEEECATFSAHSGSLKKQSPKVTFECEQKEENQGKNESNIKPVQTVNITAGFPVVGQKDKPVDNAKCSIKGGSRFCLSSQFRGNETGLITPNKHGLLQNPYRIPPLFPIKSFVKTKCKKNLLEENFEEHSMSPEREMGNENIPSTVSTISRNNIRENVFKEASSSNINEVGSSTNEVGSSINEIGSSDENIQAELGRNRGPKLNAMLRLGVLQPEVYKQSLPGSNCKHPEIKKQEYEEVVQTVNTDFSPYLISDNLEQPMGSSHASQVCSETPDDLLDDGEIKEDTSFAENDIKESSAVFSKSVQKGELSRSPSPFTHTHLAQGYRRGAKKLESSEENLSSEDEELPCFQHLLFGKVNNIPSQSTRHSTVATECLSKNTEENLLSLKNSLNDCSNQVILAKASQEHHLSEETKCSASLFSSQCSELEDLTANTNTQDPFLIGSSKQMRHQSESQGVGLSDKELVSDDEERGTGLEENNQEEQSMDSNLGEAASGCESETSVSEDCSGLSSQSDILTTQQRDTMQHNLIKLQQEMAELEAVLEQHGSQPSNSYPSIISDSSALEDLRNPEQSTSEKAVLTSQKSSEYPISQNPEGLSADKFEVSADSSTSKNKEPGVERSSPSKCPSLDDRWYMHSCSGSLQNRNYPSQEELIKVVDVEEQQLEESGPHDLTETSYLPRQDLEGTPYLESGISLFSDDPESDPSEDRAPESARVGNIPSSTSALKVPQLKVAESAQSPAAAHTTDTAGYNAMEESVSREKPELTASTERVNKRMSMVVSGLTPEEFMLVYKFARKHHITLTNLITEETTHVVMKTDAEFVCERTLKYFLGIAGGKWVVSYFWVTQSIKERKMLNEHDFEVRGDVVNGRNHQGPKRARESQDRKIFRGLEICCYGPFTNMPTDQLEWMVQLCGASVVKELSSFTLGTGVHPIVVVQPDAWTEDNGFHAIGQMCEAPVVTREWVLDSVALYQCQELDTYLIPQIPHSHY
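Fluorescence polarization: His-tagged BRCT (~35 kDa BRCA1 C-terminus, 250 nM) bound to 100 nM fluorescein-labeled phosphorylated 10-aa BACH1 peptide, pH 7.3 phosphate buffer with DTT and Tween 20. Compounds incubated 12 min at room temperature; inhibition read as lowered polarization.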
TSHR ag – activates the human thyroid stimulating hormone receptor | P16473 | HEK293-CNG-TSHR cells (CNG channel as cAMP sensor), membrane potential dye, cAMP | Potency, µM (series often up to 57.1 µM), for the others: top-dose activation, most hits filed as activators | 73,000 compounds, 0.48% hits | AID 926; active = well fitted activation curve with a large enough effect in the main read-out, with a control signal flat, not every such curve was filed as active; inconclusive = small, poorly fitted or top-dose-only effect, or a change in a side signal; inactive = no such curve, though single readings can be large or run the other way; % of control where 0% means no effect;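 note: the control signal comes from parental cells without the receptor; potency is the fitted concentration of half-maximal effect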
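HEK 293 cells stably expressing TSHR and a cAMP-gated CNG channel; parental CNG-only cells as counterscreen. Cells preloaded 60 min with membrane potential dye plus 100 uM RO 20-1724, then compound 30 min; fluorescence read at 590 nm.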
HEK293 cAMP cs – raises cAMP in parental HEK293 cells, TSHR agonist counter-screen | Potency, µM (doses to about 57.1 µM), without a hit: at the highest dose activation, actives largely listed as activators | 73,000 compounds, 2.5% hits | parental HEK293 CNG cAMP sensor, membrane potential fluorescence | AID 938; note: potency is the fitted concentration of half-maximal effect; % of control where 0% means no effect; nearly all actives have a fitted effect of over 55% in size
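Parental HEK 293 cells stably expressing a modified CNG channel (no TSHR) report cAMP rise as membrane depolarization. Membrane potential dye with 100 uM RO 20-1724 was loaded for 60 min at room temperature, then compound added for 30 min; fluorescence read at 590 nm.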
YjeE inh – displaces an ADP probe from E. coli YjeE (TsaE). purified YjeE enzyme, qHTS inhibition assay. P0AF67. Potency, µM. AID 605. 71,000 compounds, 0.05% hits
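Purified YjeE (10 uM) with BODIPY Texas Red-labeled ADP probe (2 uM); compounds pin-transferred, 15 min at room temperature. Binding inhibition read as decreased fluorescence polarization; ADP titration as control.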
BRCT PPI red – inhibitors of human BRCA1 BRCT-phosphoprotein interaction (red fluorophore). BRCT-phosphopeptide binding, red fluorescence polarization. 75,000 compounds, 0.03% hits. Potency, µM (top dose mostly 76.9 µM), for the others: at the top dose activity change, negative = inhibition, most hits filed as inhibitors. P38398; note: % is set by controls: 0 for no effect and ±100 for the full control effect
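Rhodamine-labelled pBACH1 10-mer (100 nM) bound to BRCT domain (100 nM) at pH 7.3; compounds incubated 12 min room temperature, polarization read. Free peptide defines full inhibition; unlabelled decapeptide titrated as control.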
parental cAMP – TSHR-independent cAMP elevation, counter-screen. shares compounds with TSHR ag. parental HEK293 CNG biosensor, cAMP membrane potential fluorescence. activity change, negative = inhibition, % at 32.9 µM. 150 tested, under 10 active. AID 953
An asterisk follows results filed as active; i = inactive; ? = inconclusive; nt = no result given; ! = not active in a repeat; [ ] = another dose, or the depositor's remark. Unless noted, calls come from the whole dose curve; as a rule, active = well fitted curve in the direction sought with a large enough effect; inconclusive = small, poorly fitted or top-dose-only effect, or another doubt; inactive = no such curve, though single readings can be large; an effect the other way counts as inactive or inconclusive.

SMILES | DNA Pol III inh | BRCT inh green | TSHR ag | HEK293 cAMP cs | YjeE inh | BRCT PPI red | others
CN1Cc2cc(C(=O)c3cc(Cl)cc(CSc4ncccn4)c3O)cnc2NC1=O | -6% | 4% | 16µM* | 13% | i | 1%
CCOC(=O)c1sc(NC(=O)CN2CCCC2)c(C(=O)OCC)c1C | -7% | -1% | 24% | 25% | i | -1%
CCCNC(=O)N1CCN(S(=O)(=O)c2ccc(C)cc2)CC1 | 3% | -1% | -1% | -10%[2.29 µM] | i | -2%
COc1cc2c(cc1OC)[C@@H]1C(=O)c3ccc4c(c3O[C@@H]1CO2)C=CC(C)(C)O4 | -4% | 3% | ? | 20µM* | i | 1%
Cc1ccc(CN2CC34C=CC(O3)C(C(=O)NCc3ccco3)C4C2=O)cc1 (configuration not stated) | 2% | -1% | 2%[11.4 µM] | 8% | i | -2%
COc1ccc(S(=O)(=O)NCCC(=O)NCc2ccc(F)cc2)cc1 | -3% | 1% | nt | 1% | i | -1% | parental cAMP=-9
COCCCn1c(SCC(=O)NC(C)(C)C)nnc1-c1ccccc1 | -5% | 0% | -1% | 1% | i | 1%
Cc1cc(S(=O)(=O)NC2CCCC2)ccc1F | -1% | -2% | 16% | 27% | i | 0%
O=c1c(-c2ccc(Cl)cc2)nc2cncnc2n1Cc1ccccc1 | -1% | -2% | 0% | 12% | i | -3%
Cc1ccc(OCC(O)Cn2c(=N)n(CCN3CCCCC3)c3ccccc32)cc1 (configuration not stated) | -5% | 0% | ? | ? | i | -1%
CCC(Sc1nnnn1C)C(=O)Nc1ccc(C(C)=O)cc1 (configuration not stated) | 1% | -1% | -2% | -1% | i | 1%
C=C(C)Cn1c(-c2ccccc2)nc2ccccc21 | 4%[11.4 µM] | 1% | 3.2µM* | 71%[11.4 µM] | i | -1% | parental cAMP=?
O=C(COC(=O)c1ccccc1NC(=O)c1ccco1)NCCC1=CCCCC1 | 3% | 0% | ? | 25µM* | i | 0%
Cc1ccc(CSc2nnc(-c3cccs3)n2C)cc1 | -5% | 2% | 29% | 24% | i | 0%
C=CC[C@@H]1C=C[C@H](O/N=C(\C)CCN2CCCCc3nc(C)c(C)cc32)[C@H](CO)O1 | nt | 1%[15.4 µM] | -5%[11.4 µM] | 9%[11.4 µM] | nt | 1%[15.4 µM]
O=S(=O)(c1ccccc1)N1CCN(C2CCN(Cc3ccccc3)CC2)CC1 | -2% | -1% | 8% | 23% | i | -1% | parental cAMP=1[25.6 µM]
CCc1nc(SCC(=O)Nc2ccc3c(c2)OCCO3)c2oc3ccccc3c2n1 | -3% | -3% | nt | 13% | i | 0%
c1ccc(-n2nnc3ccccc32)nc1 | 2% | 0% | 9%[11.4 µM] | 3% | i | 1%
COc1ccc(NC(=O)CSc2nnc(CNC(=O)c3ccco3)n2-c2ccccc2OC)cc1 | -6% | 0% | -3% | -6% | i | 1%
COc1cccc(C(=O)Nc2cccc(-c3nc4ncccc4o3)c2C)c1 | -6% | 0% | ? | 16µM* | i | 0%
Cc1cc(-n2c(C)cc(C(=O)CSc3nnnn3-c3ccc(Cl)cc3)c2C)no1 | -2% | -1% | nt | 12% | i | 0% | parental cAMP=14
COc1ccc(F)cc1S(=O)(=O)n1cc(C)nc1-c1ccccc1 | -3% | -4% | 7% | 4% | i | 1% | parental cAMP=-53[25.6 µM]
O=C(COC(=O)C1c2ccccc2Oc2ccccc21)Nc1ccc2c(c1)OCO2 | -5% | 0% | 25µM* | 2% | i | -2% | parental cAMP=9
Cn1c(=N)n(CC(O)c2cccc3ccccc23)c2ccccc21 (configuration not stated) | -7% | 0% | ? | ? | i | -1%
C=CCNc1nc2c(c(=O)n(C)c(=O)n2C)n1Cc1ccc(F)cc1 | -3% | -2% | ? | 25µM* | i | 1%
